The record followed here is PubChem BioAssay (NCATS).

The structures appear in SMILES notation. Inconclusive results are not listed. Entries that show only a call come without a potency. Activity calls are given as the source filed them. The call rests on the fitted dose curve; in most records, active means well fitted curve in the direction sought with a large enough effect; inconclusive means small, poorly fitted or top-dose-only effect, or another doubt; inactive means no such curve, though single readings can be large; an effect the other way counts as inactive or inconclusive.

Phospholipid hydroperoxide glutathione peroxidase GPX4 (Homo sapiens), sequence (P36969 whole entry, looked up): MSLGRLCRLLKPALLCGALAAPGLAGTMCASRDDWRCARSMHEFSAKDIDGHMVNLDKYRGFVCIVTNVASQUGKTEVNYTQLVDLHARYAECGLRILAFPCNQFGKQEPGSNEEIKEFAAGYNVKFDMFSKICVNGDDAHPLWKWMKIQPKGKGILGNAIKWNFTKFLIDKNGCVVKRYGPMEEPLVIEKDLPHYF

System in the first assay: not listed separately
The assay is described as follows: Primary qHTS for inhibitors of nuclear receptor binding SET domain protein 2 (NSD2) in an RCH-ACV wild type WT cells (2C) (AID 1645877). Further: nearly all actives have a fitted effect of over 70% in size. Further: potency means the concentration at half of the fitted maximal effect. Conditions: RCH-ACV (leukaemia line) NSD2 WT (2C) viability, CellTiter-Glo, 72 h; series mostly up to 44.9 µM. Background: qHTS replaces the single test concentration by a dilution series.
For the molecule `C=C1C(=O)O[C@H]2C[C@H](C)C(/C=C/C(C)=O)=CC[C@H]12`, the Potency is 1.32 µM (active).

For `OC1CCC(Oc2cccc3cnc(Nc4ccc5nc[nH]c5c4)nc23)CC1` (stereo not drawn), the Potency was 0.468 µM (active).

On to `CC1=C2[N-][C@H]([C@H](CC(N)=O)[C@@]2(C)CCC(=O)NC[C@@H](C)OP(=O)([O-])O[C@H]2[C@@H](O)[C@@H](n3cnc4cc(C)c(C)cc43)O[C@@H]2CO)[C@]2(C)N=C(C(C)=C3N=C(C=C4N=C1[C@@H](CCC(N)=O)C4(C)C)[C@@H](CCC(N)=O)[C@]3(C)CC(N)=O)[C@@H](CCC(N)=O)[C@]2(C)CC(N)=O.O.[Co+2]`, for which the Potency result was “inactive”.

Consider `CC(C)c1c(-c2ccccc2)nc2c(C#N)c[nH]n2c1=O`, for which the Potency entry is “inactive”.

As to `C=C1C(=O)O[C@@H]2[C@H]3C(C)=CC[C@@]34O[C@@]4(C)CC[C@@H]12`, the Potency was 4.68 µM (active).

Turning to `CN(C)C/C=C/C(=O)Nc1ccc(C(=O)N2CCC[C@@H](Nc3ncc(Cl)c(-c4c[nH]c5ccccc45)n3)C2)cc1`, the Potency was 0.132 µM (active).

With `Fc1cccc(-n2cnc3c(NCc4nc5c(F)c(F)ccc5[nH]4)nc(N4CCOCC4)nc32)c1`, the Potency is 0.166 µM (active).

Turning to `O=C(/C=C\n1cnc(-c2cc(C(F)(F)F)cc(C(F)(F)F)c2)n1)NNc1cnccn1`, the Potency is 2.09 µM (active).

On to `CS[C@H]1SC[C@@H]2C(=O)N(C)[C@H](C(C)C)C(=O)OC[C@H](NC(=O)c3cnc4ccccc4n3)C(=O)N[C@H](C)C(=O)N(C)[C@H]1C(=O)N(C)[C@H](C(C)C)C(=O)OC[C@H](NC(=O)c1cnc3ccccc3n1)C(=O)N[C@H](C)C(=O)N2C`, for which the Potency is 0.001 µM (active).

For another assay, the target named is Glutathione peroxidase 1 (Homo sapiens) (UniProt P07203). The assay is described as follows: Primary qHTS Assay for Inhibitors of Recombinant Selenoprotein Glutathione Peroxidase 1 (GPX1) (AID 1845191). Further: nearly all actives have a fitted effect of over 65% in size. Conditions: recombinant GPX1, GR-coupled NADPH fluorescence, 15 min; series mostly up to 48.8 µM. Summed up: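 GR-coupled readout: NADPH consumption tracked by fluorescence, ex 340/em 450 nm, at t=0 and after 15 min at RT. Final mix 10 nM GPX1, 1 mM GSH, 0.5 mM CHP, 0.5 mM NADPH, 100 nM GR, 0.01% BSA, following 30 min enzyme–compound preincubation.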
Glutathione peroxidase 1 (Homo sapiens), sequence (P07203 whole entry, looked up): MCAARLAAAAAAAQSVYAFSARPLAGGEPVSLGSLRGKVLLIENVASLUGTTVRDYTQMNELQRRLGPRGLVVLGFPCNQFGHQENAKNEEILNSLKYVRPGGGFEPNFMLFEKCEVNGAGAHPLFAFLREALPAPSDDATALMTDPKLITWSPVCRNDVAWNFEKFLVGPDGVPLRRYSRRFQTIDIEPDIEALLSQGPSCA
Regarding `C=C1C(=O)O[C@H]2C[C@H](C)C(/C=C/C(C)=O)=CC[C@H]12`, the Potency entry is “inactive”.

As for `OC1CCC(Oc2cccc3cnc(Nc4ccc5nc[nH]c5c4)nc23)CC1` (stereo not drawn), the Potency entry is “inactive”.

`CC1=C2[N-][C@H]([C@H](CC(N)=O)[C@@]2(C)CCC(=O)NC[C@@H](C)OP(=O)([O-])O[C@H]2[C@@H](O)[C@@H](n3cnc4cc(C)c(C)cc43)O[C@@H]2CO)[C@]2(C)N=C(C(C)=C3N=C(C=C4N=C1[C@@H](CCC(N)=O)C4(C)C)[C@@H](CCC(N)=O)[C@]3(C)CC(N)=O)[C@@H](CCC(N)=O)[C@]2(C)CC(N)=O.O.[Co+2]`: the Potency entry is “inactive”.

As to `CC(C)c1c(-c2ccccc2)nc2c(C#N)c[nH]n2c1=O`, the Potency result is “inactive”.

As to `C=C1C(=O)O[C@@H]2[C@H]3C(C)=CC[C@@]34O[C@@]4(C)CC[C@@H]12`, the Potency entry was “inactive”.

For the molecule `CN(C)C/C=C/C(=O)Nc1ccc(C(=O)N2CCC[C@@H](Nc3ncc(Cl)c(-c4c[nH]c5ccccc45)n3)C2)cc1`, the Potency result was “inactive”.

With `Fc1cccc(-n2cnc3c(NCc4nc5c(F)c(F)ccc5[nH]4)nc(N4CCOCC4)nc32)c1`, the Potency result was “inactive”.

For `C=C[C@@](C)(O)CC[C@@H]1[C@@]2(C)CCCC(C)(C)[C@@H]2CC[C@@]1(C)O`, the Potency result is “inactive”.

For `O=C(/C=C\n1cnc(-c2cc(C(F)(F)F)cc(C(F)(F)F)c2)n1)NNc1cnccn1`, the Potency result is “inactive”.

With `CS[C@H]1SC[C@@H]2C(=O)N(C)[C@H](C(C)C)C(=O)OC[C@H](NC(=O)c3cnc4ccccc4n3)C(=O)N[C@H](C)C(=O)N(C)[C@H]1C(=O)N(C)[C@H](C(C)C)C(=O)OC[C@H](NC(=O)c1cnc3ccccc3n1)C(=O)N[C@H](C)C(=O)N2C`, the Potency entry is “inactive”.

A further assay addresses Phospholipid hydroperoxide glutathione peroxidase GPX4 (Homo sapiens) (UniProt P36969). As to the kind of experiment: Primary qHTS Assay for Inhibitors of Recombinant Selenoprotein Glutathione Peroxidase 4 (GPX4) (AID 1845192). Further: nearly all actives have a fitted effect of over 65% in size. As to conditions: recombinant GPX4, GR-coupled NADPH fluorescence, 15 min; series mostly up to 50 µM. Summed up: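 Steps: GPX4 plus compound, 30 min RT; add GR/GSH/NADPH master mix; start with cumene hydroperoxide; read 340/450 nm fluorescence at 0 and 15 min. Finals were 200 nM GPX4, 1 mM GSH, 0.5 mM CHP, 0.5 mM NADPH, 100 nM GR.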
In the case of `C=C1C(=O)O[C@H]2C[C@H](C)C(/C=C/C(C)=O)=CC[C@H]12`, the Potency result was “inactive”.

Turning to `OC1CCC(Oc2cccc3cnc(Nc4ccc5nc[nH]c5c4)nc23)CC1` (stereo not drawn), the Potency entry is “inactive”.

For the molecule `CC1=C2[N-][C@H]([C@H](CC(N)=O)[C@@]2(C)CCC(=O)NC[C@@H](C)OP(=O)([O-])O[C@H]2[C@@H](O)[C@@H](n3cnc4cc(C)c(C)cc43)O[C@@H]2CO)[C@]2(C)N=C(C(C)=C3N=C(C=C4N=C1[C@@H](CCC(N)=O)C4(C)C)[C@@H](CCC(N)=O)[C@]3(C)CC(N)=O)[C@@H](CCC(N)=O)[C@]2(C)CC(N)=O.O.[Co+2]`, the Potency result was “inactive”.

As for `CC(C)c1c(-c2ccccc2)nc2c(C#N)c[nH]n2c1=O`, the Potency entry is “inactive”.

For `C=C1C(=O)O[C@@H]2[C@H]3C(C)=CC[C@@]34O[C@@]4(C)CC[C@@H]12`, the Potency result is “inactive”.

For the molecule `CN(C)C/C=C/C(=O)Nc1ccc(C(=O)N2CCC[C@@H](Nc3ncc(Cl)c(-c4c[nH]c5ccccc45)n3)C2)cc1`, the Potency entry was “inactive”.

In the case of `Fc1cccc(-n2cnc3c(NCc4nc5c(F)c(F)ccc5[nH]4)nc(N4CCOCC4)nc32)c1`, the Potency result is “inactive”.

Consider `O=C(/C=C\n1cnc(-c2cc(C(F)(F)F)cc(C(F)(F)F)c2)n1)NNc1cnccn1`, for which the Potency entry was “inactive”.

With `CS[C@H]1SC[C@@H]2C(=O)N(C)[C@H](C(C)C)C(=O)OC[C@H](NC(=O)c3cnc4ccccc4n3)C(=O)N[C@H](C)C(=O)N(C)[C@H]1C(=O)N(C)[C@H](C(C)C)C(=O)OC[C@H](NC(=O)c1cnc3ccccc3n1)C(=O)N[C@H](C)C(=O)N2C`, the Potency entry was “inactive”.
